Columns and labels:
Assay in all cases: DAPPL (digital affinity profiling via proximity ligation, sequencing); 10 mM Tris-HCl pH 7.5, 50 mM NaCl, 1 mM DTT, 4% glycerol, room temperature, 30 min; GST-TFs on glutathione beads, 16-mer random dsDNA library, 0.1% formaldehyde crosslink after washing; high values mean tight binding
Conditions in all cases: protein: recombinant; tags: N-terminal GST; dsDNA, one strand shown
[1] = biological target: T1, FLI1 (Homo sapiens, UniProt Q01543 1-452)
T1 sequence: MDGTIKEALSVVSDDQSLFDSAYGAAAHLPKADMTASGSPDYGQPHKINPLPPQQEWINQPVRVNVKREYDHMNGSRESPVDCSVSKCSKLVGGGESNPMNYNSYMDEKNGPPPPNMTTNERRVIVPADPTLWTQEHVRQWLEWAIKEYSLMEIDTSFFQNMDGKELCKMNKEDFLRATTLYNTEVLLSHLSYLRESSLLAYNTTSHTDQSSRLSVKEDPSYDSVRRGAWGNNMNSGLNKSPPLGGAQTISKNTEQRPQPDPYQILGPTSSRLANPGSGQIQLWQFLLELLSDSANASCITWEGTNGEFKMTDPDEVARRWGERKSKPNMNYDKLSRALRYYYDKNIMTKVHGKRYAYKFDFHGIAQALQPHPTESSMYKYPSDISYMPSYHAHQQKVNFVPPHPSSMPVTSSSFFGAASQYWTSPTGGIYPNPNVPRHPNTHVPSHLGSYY
Outline: (§1)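 Human transcription factors carrying a GST fusion were produced in yeast, bound to glutathione beads, tagged with DNA barcodes and pooled together with a tag-only sample. Each pool was held with 200 nmole of a random double-stranded 16-mer DNA library in Tris/NaCl/DTT/glycerol buffer for 30 min at room temperature, then washed, crosslinked in 0.1% formaldehyde, proximity-ligated with BsaI/T4 ligase (1 h, 37 °C), PCR-amplified and sequenced on an Illumina NextSeq500. Binding signal is the read frequency of each hexamer for a given factor divided by its frequency in the tag-only sample.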

[2] = biological target: T2, ELK1 (Homo sapiens, UniProt P19419 1-428)
T2 sequence: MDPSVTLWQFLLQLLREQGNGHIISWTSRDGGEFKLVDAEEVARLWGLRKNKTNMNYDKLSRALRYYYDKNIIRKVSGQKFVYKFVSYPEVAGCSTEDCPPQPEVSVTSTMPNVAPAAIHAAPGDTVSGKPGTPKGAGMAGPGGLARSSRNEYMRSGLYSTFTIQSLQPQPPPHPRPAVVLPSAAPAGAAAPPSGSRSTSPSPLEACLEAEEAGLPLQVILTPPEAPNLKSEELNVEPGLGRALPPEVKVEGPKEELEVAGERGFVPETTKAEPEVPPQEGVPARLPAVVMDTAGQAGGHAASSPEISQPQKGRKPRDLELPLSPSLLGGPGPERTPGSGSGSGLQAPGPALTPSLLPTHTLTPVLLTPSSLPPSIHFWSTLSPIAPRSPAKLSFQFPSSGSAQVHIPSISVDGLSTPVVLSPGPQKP
Outline: as §1

[3] = biological target: T3, GABPA (Homo sapiens, UniProt Q06546 1-454)
T3 sequence: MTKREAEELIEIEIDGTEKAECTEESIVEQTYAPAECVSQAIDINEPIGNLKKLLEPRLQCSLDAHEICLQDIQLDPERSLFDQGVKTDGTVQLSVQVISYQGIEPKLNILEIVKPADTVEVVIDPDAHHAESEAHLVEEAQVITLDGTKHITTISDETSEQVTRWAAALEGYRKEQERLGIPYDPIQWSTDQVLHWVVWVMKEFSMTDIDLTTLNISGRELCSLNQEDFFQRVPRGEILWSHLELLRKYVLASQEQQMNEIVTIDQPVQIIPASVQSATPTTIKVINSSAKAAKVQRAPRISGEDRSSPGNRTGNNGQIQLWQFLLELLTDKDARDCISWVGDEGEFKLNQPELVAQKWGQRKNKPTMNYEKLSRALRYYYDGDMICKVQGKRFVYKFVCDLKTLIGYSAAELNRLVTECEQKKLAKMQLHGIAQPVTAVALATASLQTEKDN
Outline: as §1

[4] = biological target: T4, ERG (Homo sapiens, UniProt P11308 1-479)
T4 sequence: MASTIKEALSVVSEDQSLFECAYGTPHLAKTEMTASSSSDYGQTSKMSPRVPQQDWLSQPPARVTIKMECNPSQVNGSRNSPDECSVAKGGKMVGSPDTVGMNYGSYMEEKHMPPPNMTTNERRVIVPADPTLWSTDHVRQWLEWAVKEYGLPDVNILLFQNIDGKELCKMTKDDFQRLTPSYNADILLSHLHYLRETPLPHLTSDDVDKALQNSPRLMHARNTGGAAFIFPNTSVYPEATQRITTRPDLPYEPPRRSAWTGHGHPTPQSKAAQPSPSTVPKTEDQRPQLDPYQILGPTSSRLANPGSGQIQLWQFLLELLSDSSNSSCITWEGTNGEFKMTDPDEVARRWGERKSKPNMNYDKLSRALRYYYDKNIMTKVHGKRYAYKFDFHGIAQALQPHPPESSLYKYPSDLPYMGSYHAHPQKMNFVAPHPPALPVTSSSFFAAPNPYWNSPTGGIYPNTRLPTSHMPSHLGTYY
Outline: as §1

[5] = biological target: ELF1 (Homo sapiens, UniProt P32519 1-619)
Sequence of ELF1 (P32519 whole entry): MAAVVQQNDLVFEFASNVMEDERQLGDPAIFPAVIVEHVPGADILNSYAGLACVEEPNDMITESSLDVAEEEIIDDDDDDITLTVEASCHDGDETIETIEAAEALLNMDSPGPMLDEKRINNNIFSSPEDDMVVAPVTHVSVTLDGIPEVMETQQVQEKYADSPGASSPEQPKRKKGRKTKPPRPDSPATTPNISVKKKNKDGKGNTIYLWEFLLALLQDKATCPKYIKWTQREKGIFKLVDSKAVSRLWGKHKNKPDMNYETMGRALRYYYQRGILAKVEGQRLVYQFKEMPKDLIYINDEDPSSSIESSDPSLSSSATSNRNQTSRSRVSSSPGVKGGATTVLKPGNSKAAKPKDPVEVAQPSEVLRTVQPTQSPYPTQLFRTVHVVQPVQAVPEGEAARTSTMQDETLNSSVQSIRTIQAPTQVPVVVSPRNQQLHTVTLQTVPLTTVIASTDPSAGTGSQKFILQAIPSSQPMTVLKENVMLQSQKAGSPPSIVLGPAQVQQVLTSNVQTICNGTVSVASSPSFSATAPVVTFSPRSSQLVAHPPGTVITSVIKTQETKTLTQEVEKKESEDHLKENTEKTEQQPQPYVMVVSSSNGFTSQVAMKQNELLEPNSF
Outline: as §1

[6] = biological target: T5, EHF (Homo sapiens, UniProt Q9NZC4 1-300)
T5 sequence: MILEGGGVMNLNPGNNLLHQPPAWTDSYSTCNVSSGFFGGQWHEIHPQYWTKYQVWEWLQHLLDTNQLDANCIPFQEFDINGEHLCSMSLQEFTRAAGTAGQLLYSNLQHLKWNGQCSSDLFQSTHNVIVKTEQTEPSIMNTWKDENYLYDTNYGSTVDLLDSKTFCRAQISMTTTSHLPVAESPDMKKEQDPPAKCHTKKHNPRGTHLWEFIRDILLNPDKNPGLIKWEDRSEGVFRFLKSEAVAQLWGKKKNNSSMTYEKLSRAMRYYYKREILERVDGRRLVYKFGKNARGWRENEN
Outline: as §1

[7] = biological target: SPI1 (Homo sapiens, UniProt P17947 1-270)
Outline: as §1

[8] = biological target: SPIB (Homo sapiens, UniProt Q01892 1-262)
Sequence of SPIB (Q01892 whole entry): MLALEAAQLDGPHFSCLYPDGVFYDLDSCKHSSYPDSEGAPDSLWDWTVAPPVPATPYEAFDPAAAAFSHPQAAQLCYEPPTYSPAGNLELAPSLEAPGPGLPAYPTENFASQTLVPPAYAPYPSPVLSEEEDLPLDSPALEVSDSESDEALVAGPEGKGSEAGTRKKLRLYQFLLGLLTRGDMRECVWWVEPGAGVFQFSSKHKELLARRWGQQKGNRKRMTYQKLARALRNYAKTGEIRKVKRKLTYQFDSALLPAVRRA
Outline: as §1

[9] = biological target: T6, ELK3 (Homo sapiens, UniProt P41970 1-407)
T6 sequence: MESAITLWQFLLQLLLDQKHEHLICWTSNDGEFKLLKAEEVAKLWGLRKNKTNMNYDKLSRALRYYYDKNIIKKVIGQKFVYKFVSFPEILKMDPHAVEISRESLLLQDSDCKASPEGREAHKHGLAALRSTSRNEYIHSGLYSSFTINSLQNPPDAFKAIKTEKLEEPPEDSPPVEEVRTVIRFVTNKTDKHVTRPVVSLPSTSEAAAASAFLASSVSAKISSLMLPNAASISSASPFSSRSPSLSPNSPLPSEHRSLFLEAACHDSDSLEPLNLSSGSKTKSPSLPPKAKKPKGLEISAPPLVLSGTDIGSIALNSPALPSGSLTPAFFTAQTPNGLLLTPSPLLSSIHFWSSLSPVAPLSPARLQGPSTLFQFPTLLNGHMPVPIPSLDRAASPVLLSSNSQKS
Outline: as §1

Sequence | binding signal [1] | binding signal [2] | binding signal [3] | binding signal [4] | binding signal [5] | binding signal [6] | binding signal [7] | binding signal [8] | binding signal [9]
CGCCCT | 1.44 fold enrichment (6-mer frequency, TF over GST control) | 1.36 fold enrichment (6-mer frequency, TF over GST control) | 1.37 fold enrichment (6-mer frequency, TF over GST control) | 1.31 fold enrichment (6-mer frequency, TF over GST control) | 1.43 fold enrichment (6-mer frequency, TF over GST control) | 1.35 fold enrichment (6-mer frequency, TF over GST control) | 1.24 fold enrichment (6-mer frequency, TF over GST control) | 1.36 fold enrichment (6-mer frequency, TF over GST control) | 1.5 fold enrichment (6-mer frequency, TF over GST control)
AAATTG | 1.2 fold enrichment (6-mer frequency, TF over GST control) | 1.23 fold enrichment (6-mer frequency, TF over GST control) | 1.26 fold enrichment (6-mer frequency, TF over GST control) | 1.23 fold enrichment (6-mer frequency, TF over GST control) | 1.22 fold enrichment (6-mer frequency, TF over GST control) | 1.28 fold enrichment (6-mer frequency, TF over GST control) | 1.26 fold enrichment (6-mer frequency, TF over GST control) | 1.25 fold enrichment (6-mer frequency, TF over GST control) | 1.22 fold enrichment (6-mer frequency, TF over GST control)
CTCCTA | 1.47 fold enrichment (6-mer frequency, TF over GST control) | 1.19 fold enrichment (6-mer frequency, TF over GST control) | 1.38 fold enrichment (6-mer frequency, TF over GST control) | 1.22 fold enrichment (6-mer frequency, TF over GST control) | 1.24 fold enrichment (6-mer frequency, TF over GST control) | 1.25 fold enrichment (6-mer frequency, TF over GST control) | 1.46 fold enrichment (6-mer frequency, TF over GST control) | 1.4 fold enrichment (6-mer frequency, TF over GST control) | 1.24 fold enrichment (6-mer frequency, TF over GST control)
ACTATT | 1.29 fold enrichment (6-mer frequency, TF over GST control) | 1.17 fold enrichment (6-mer frequency, TF over GST control) | 1.33 fold enrichment (6-mer frequency, TF over GST control) | 1.3 fold enrichment (6-mer frequency, TF over GST control) | 1.27 fold enrichment (6-mer frequency, TF over GST control) | 1.3 fold enrichment (6-mer frequency, TF over GST control) | 1.22 fold enrichment (6-mer frequency, TF over GST control) | 1.26 fold enrichment (6-mer frequency, TF over GST control) | 1.28 fold enrichment (6-mer frequency, TF over GST control)
AGCTTT | 1.21 fold enrichment (6-mer frequency, TF over GST control) | 1.2 fold enrichment (6-mer frequency, TF over GST control) | 1.13 fold enrichment (6-mer frequency, TF over GST control) | 1.12 fold enrichment (6-mer frequency, TF over GST control) | 1.2 fold enrichment (6-mer frequency, TF over GST control) | 1.11 fold enrichment (6-mer frequency, TF over GST control) | 1.16 fold enrichment (6-mer frequency, TF over GST control) | 1.04 fold enrichment (6-mer frequency, TF over GST control) | 1.13 fold enrichment (6-mer frequency, TF over GST control)
GATTTT | 1.16 fold enrichment (6-mer frequency, TF over GST control) | 1.15 fold enrichment (6-mer frequency, TF over GST control) | 1.21 fold enrichment (6-mer frequency, TF over GST control) | 1.12 fold enrichment (6-mer frequency, TF over GST control) | 1.12 fold enrichment (6-mer frequency, TF over GST control) | 1.18 fold enrichment (6-mer frequency, TF over GST control) | 1.12 fold enrichment (6-mer frequency, TF over GST control) | 1.12 fold enrichment (6-mer frequency, TF over GST control) | 1.07 fold enrichment (6-mer frequency, TF over GST control)
TTATGA | 1.15 fold enrichment (6-mer frequency, TF over GST control) | 1.15 fold enrichment (6-mer frequency, TF over GST control) | 1.22 fold enrichment (6-mer frequency, TF over GST control) | 1.08 fold enrichment (6-mer frequency, TF over GST control) | 1.19 fold enrichment (6-mer frequency, TF over GST control) | 1.16 fold enrichment (6-mer frequency, TF over GST control) | 1.15 fold enrichment (6-mer frequency, TF over GST control) | 1.14 fold enrichment (6-mer frequency, TF over GST control) | 1.22 fold enrichment (6-mer frequency, TF over GST control)
CCTCTA | 1.24 fold enrichment (6-mer frequency, TF over GST control) | 1.48 fold enrichment (6-mer frequency, TF over GST control) | 1.39 fold enrichment (6-mer frequency, TF over GST control) | 1.32 fold enrichment (6-mer frequency, TF over GST control) | 1.42 fold enrichment (6-mer frequency, TF over GST control) | 1.31 fold enrichment (6-mer frequency, TF over GST control) | 1.33 fold enrichment (6-mer frequency, TF over GST control) | 1.38 fold enrichment (6-mer frequency, TF over GST control) | 1.32 fold enrichment (6-mer frequency, TF over GST control)
